Source: the supplement of paper PMC10849652
The full data set covers some 7,900 targets. This sample favours those with a hit. About 0.6% of all pairs of compound and target were hits.

Compound: c1cc(OCCN2CCCCC2)cc(-c2n[nH]c3ccc(-c4nnc[nH]4)cc23)c1
Experiment: log2 fold change, soluble protein after heating vs DMSO (PISA); higher = thermal stabilisation; K562 cells, 10 uM, 30 min; active = over 0.2 and 3.5 SD of the protein, either way, in both replicates (recomputed)
In short: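 Soluble protein was defined as the supernatant after 21,000xg for 90 min. It came from K562 cells at 2×10^6 cells/mL given 10 μM compound for 30 min, heated in aliquots for 3 min across 48°C-58°C, pooled, and extracted in PBS with 0.5% NP-40 at 4°C, and was quantified by TMTpro 16plex LC-MS/MS with equalised channel sums. Thermal stability against control samples, from duplicates, is reported as log2 fold change.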

Sequence of UniProt P01116 (P01116 whole entry, looked up): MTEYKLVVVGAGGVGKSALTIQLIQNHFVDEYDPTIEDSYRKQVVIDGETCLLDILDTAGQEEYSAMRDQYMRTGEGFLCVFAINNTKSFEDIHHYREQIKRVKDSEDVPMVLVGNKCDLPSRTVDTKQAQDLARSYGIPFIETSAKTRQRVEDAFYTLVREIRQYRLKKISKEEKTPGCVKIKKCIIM
Sequence of UniProt P53778 (P53778 whole entry, looked up): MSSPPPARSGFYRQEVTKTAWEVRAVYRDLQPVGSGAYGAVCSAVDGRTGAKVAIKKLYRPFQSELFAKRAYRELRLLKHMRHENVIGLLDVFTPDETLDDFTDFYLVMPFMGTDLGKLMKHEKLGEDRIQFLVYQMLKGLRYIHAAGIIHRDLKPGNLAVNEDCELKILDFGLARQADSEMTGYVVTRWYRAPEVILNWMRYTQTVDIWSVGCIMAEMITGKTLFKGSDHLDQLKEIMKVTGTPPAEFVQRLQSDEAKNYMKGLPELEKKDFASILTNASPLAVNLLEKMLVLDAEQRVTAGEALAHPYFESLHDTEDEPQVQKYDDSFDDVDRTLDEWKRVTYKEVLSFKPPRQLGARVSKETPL
Sequence of UniProt Q9UIQ6 (Q9UIQ6 whole entry, looked up): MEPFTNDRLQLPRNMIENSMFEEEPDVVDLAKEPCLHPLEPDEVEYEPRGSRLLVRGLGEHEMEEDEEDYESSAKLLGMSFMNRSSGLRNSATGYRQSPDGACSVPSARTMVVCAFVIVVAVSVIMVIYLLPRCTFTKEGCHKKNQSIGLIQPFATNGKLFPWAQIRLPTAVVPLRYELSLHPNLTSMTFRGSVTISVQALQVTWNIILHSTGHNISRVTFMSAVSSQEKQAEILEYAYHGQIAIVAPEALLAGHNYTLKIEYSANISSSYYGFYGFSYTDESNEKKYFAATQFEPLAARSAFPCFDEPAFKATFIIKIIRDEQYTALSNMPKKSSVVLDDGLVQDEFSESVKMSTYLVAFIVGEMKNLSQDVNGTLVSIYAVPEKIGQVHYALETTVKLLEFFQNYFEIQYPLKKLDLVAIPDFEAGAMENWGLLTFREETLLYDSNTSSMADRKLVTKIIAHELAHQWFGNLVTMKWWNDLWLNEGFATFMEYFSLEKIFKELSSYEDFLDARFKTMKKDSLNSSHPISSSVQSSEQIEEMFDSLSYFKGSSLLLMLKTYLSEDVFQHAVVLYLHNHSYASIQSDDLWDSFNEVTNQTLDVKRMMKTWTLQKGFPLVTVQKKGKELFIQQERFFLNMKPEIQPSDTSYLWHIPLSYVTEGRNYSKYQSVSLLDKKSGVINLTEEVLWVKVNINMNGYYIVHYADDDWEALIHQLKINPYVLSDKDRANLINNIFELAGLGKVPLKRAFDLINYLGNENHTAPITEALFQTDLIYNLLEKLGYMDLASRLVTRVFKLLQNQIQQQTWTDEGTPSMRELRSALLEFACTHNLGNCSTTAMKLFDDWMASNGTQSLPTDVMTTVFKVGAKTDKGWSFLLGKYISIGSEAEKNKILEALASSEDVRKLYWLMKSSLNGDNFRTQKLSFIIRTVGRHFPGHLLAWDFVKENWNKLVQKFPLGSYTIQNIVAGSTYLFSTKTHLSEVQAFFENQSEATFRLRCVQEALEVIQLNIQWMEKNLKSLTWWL
Sequence of UniProt Q12905 (Q12905 whole entry, looked up): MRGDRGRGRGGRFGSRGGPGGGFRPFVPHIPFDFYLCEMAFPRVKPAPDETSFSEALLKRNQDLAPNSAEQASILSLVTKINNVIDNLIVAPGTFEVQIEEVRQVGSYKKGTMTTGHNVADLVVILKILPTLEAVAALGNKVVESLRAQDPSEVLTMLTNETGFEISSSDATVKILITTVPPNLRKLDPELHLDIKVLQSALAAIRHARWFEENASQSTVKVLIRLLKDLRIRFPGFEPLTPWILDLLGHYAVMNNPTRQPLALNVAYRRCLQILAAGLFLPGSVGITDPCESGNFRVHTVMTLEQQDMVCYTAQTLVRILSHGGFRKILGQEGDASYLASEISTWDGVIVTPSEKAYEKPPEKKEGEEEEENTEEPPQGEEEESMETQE
Sequence of UniProt Q07820 (Q07820 whole entry, looked up): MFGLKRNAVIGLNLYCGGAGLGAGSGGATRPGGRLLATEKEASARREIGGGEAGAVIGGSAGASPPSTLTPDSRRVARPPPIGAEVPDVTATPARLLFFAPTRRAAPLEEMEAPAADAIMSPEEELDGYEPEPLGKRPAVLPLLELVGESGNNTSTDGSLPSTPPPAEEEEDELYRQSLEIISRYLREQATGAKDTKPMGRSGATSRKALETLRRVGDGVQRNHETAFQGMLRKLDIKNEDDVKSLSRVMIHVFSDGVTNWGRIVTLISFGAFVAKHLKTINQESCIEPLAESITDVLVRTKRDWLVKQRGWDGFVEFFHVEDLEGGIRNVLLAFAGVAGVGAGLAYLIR
Sequence of UniProt O94829 (O94829 whole entry, looked up): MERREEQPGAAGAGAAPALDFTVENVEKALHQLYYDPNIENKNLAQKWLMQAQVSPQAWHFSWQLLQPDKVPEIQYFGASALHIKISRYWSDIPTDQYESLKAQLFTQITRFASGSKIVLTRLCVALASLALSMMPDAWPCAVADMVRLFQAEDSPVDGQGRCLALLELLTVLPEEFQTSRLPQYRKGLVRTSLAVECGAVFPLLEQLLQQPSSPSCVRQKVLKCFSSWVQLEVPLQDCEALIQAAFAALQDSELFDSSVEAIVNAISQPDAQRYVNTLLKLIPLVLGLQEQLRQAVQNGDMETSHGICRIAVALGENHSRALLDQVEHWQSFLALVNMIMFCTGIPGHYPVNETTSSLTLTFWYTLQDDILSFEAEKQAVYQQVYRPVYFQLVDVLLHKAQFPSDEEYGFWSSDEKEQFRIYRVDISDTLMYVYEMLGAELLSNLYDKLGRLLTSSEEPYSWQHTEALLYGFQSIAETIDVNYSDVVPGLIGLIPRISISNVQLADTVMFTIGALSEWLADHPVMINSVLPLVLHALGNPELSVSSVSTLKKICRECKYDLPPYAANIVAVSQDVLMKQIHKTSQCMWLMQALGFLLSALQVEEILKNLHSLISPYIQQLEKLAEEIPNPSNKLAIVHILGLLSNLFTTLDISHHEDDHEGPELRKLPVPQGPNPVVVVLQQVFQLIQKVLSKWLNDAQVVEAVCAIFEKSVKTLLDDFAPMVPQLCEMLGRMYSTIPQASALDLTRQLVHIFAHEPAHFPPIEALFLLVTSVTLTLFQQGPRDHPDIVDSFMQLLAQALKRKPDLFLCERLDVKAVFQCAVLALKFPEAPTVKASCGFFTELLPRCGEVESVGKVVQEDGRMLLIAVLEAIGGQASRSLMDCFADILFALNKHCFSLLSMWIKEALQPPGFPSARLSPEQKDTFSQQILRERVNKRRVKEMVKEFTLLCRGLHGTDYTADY
Sequence of UniProt Q9Y2U8 (Q9Y2U8 whole entry, looked up): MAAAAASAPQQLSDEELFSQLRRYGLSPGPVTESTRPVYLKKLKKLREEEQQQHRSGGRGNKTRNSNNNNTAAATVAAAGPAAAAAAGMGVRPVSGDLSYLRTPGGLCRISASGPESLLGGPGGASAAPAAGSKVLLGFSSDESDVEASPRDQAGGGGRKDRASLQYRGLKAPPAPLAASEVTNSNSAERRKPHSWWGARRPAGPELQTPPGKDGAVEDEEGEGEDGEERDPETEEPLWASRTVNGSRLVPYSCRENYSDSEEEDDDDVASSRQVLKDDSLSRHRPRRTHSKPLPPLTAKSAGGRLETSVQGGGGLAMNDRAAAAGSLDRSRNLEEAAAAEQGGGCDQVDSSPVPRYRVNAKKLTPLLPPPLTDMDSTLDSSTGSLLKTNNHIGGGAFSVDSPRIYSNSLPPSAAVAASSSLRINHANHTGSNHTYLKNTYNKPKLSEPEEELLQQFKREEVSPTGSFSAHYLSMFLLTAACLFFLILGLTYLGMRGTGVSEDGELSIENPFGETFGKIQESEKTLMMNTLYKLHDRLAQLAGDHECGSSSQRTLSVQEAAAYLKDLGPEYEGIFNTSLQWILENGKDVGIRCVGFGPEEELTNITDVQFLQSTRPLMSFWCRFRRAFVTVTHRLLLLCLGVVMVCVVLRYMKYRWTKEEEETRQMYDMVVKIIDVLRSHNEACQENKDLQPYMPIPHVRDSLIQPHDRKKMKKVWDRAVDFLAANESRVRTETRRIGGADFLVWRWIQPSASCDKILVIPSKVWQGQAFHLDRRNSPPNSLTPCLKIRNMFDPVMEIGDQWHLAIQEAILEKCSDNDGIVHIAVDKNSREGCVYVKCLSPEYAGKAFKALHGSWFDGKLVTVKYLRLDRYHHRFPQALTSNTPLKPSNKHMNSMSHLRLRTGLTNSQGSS
Sequence of UniProt Q9Y383 (Q9Y383 whole entry, looked up): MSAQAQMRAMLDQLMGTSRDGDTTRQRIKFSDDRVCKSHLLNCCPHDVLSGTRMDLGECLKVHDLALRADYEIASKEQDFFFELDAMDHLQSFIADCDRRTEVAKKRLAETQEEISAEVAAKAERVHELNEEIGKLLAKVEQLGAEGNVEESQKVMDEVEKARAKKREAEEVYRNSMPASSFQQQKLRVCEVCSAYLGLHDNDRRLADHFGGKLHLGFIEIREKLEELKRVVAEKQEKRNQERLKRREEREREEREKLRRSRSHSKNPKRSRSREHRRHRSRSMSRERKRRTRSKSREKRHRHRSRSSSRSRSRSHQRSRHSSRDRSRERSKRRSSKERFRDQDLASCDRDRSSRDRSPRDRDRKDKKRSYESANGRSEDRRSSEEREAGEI
Sequence of UniProt P36507 (P36507 whole entry, looked up): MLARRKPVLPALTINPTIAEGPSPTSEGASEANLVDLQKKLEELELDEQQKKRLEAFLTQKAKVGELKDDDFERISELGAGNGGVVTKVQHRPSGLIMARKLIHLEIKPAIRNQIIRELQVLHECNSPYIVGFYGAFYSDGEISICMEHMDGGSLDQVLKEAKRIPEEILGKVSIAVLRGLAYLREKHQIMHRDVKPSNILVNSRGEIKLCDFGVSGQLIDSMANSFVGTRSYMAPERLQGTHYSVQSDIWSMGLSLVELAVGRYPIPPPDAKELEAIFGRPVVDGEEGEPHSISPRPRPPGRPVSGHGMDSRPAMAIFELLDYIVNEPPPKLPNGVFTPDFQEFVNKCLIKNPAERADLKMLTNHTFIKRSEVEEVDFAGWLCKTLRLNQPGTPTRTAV

log2 fold change, inactive:
KRAS isoform 2 (UniProt P01116) -0.032, LEMD3 (UniProt Q9Y2U8) 0.057, LIMD1 (UniProt Q9UGP4) 0.01, LMF2 (UniProt Q9BU23) 0.046, IPO13 (UniProt O94829) -0.175, LNPEP (UniProt Q9UIQ6) -0.022, MAGOHB (UniProt Q96A72) -0.089, MAP3K7 (UniProt O43318) -0.068, KPNB1 (UniProt Q14974) -0.059, MAPK12 (UniProt P53778) 0.018, MEPCE (UniProt Q7L2J0) 0.026, ILF2 (UniProt Q12905) -0.18, MAPKAPK3 (UniProt Q16644) 0.05, MCL1 (UniProt Q07820) 0.142, MDN1 (UniProt Q9NU22) 0.082, MAP3K4 isoform 2 (UniProt Q9Y6R4) -0.075, MAP2K2 (UniProt P36507) -0.018, KCTD2 (UniProt Q14681) -0.204, MARK3 (UniProt P27448) -0.317, LUC7L2 (UniProt Q9Y383) -0.095, LMNB1 (UniProt P20700) -0.072, MICOS13 (UniProt Q5XKP0) 0.025, IMMT isoform 2 (UniProt Q16891) 0.008
